Activity calls are given as the source filed them.
System: not listed separately
Assay: S. cerevisiae growth modulation with rapamycin, primary screen, strain BY4716, OD600, 96 h (AID 1091); note: test concentration not given here
Conditions: higher = more signal, called active from +8 up or from −8 down

Question: Which z-score does the source give for CC(C)CNC(=O)[C@@]1(C)c2ccccc2C(=O)N(Cc2ccccc2)[C@H]1c1ccc(CO)cc1 here?
Answer: Its z-score is -0.879 (inactive).

Question: For COc1ccccc1CN1C(=O)c2ccccc2[C@](Cc2ccccc2I)(C(=O)NCCN2CCOCC2)[C@@H]1c1ccc(CO)cc1, which z-score is on record?
Answer: Its z-score is -0.168 (inactive).

Question: Which z-score does the source give for CCCCCCC#C[Si](O[C@H](c1ccccc1)c1cn(Cc2cccc(Cl)c2)nn1)(C(C)C)C(C)C here?
Answer: The z-score was -0.162 (inactive).

Question: With COc1ccc([Si](C)(C)[C@@H]2[C@@H](CCO)O[C@]3(C(=O)N(Cc4ccccc4)c4ccc(N5CCCCC5=O)cc43)[C@H]2C)cc1 as the compound, how does the z-score read?
Answer: The z-score was 4.86 (inactive).

Question: Which z-score does the source give for COC(=O)[C@@]1(Cc2ccc(F)cc2)[C@@H]2[C@@H](CC(=O)[C@H]2CC(=O)C(=O)N2CCCC2)CN1C(=O)c1ccccc1 here?
Answer: The z-score was 3.52 (inactive).

Question: For COCCOC(=O)N1C(=O)[C@@]2(c3cc(C#CCCO)ccc31)[C@H](c1ccc(OCCO)cc1)N1[C@H](c3ccccc3)[C@H](c3ccccc3)OC(=O)[C@H]1[C@@H]2C(=O)N1CCc2cc(OC)c(OC)cc2C1, which z-score is on record?
Answer: The z-score was 4.19 (inactive).

Question: With C=CC[C@]1(C(=O)NCC(O)CO)N=C(c2ccc(OCCCO)cc2)O[C@H]1c1ccccc1N=[N+]=[N-] (some centres not stated) as the compound, how does the z-score read?
Answer: Its z-score is -0.325 (inactive).

Question: Which z-score does the source give for O=C(O)[C@]1(CCS(=O)(=O)c2ccccc2)N=C(c2ccc(OCCCO)cc2)O[C@@H]1c1ccccc1 here?
Answer: The z-score was -0.961 (inactive).

Question: With [N-]=[N+]=NCc1ccccc1C[C@]1(C(=O)NCCN2CCOCC2)COC(c2ccc(OCCCO)cc2)=N1 as the compound, how does the z-score read?
Answer: Its z-score is -1.66 (inactive).

Question: Which z-score does the source give for CC(C)C[C@@H]1NC(=O)[C@@H]2C[C@H](C(=O)NCc3ccc(F)cc3)[C@H](c3ccc(O)cc3)N2C1=O here?
Answer: Its z-score is -0.427 (inactive).

Question: With C=CCNC(=O)[C@H]1[C@@H]2C(=O)O[C@@H](c3ccccc3)[C@@H](c3ccccc3)N2[C@@H](c2ccc(O)cc2)[C@]12C(=O)N(C(=O)OCCOC)c1ccc(C#CC3(O)CCCCCC3)cc12 as the compound, how does the z-score read?
Answer: The z-score was 0.943 (inactive).

Question: With COCCOC(=O)N1C(=O)[C@@]2(c3cc(C#CCC(C(=O)OC)C(=O)OC)ccc31)[C@H](C(=O)N1CCCCCCC1)[C@H]1C(=O)O[C@H](c3ccccc3)[C@H](c3ccccc3)N1[C@@H]2c1ccc(O)cc1 as the compound, how does the z-score read?
Answer: Its z-score is 1.15 (inactive).

Question: With O=[N+]([O-])c1ccc(C[n+]2ccc(-c3ccc(CO)cc3)cc2)o1 as the compound, how does the z-score read?
Answer: The z-score was 0.196 (inactive).

Question: With CN1C(=O)C2C=CC(C(O)COCc3ccccc3)N(Nc3ccccc3)C2C1=O (configuration not stated) as the compound, how does the z-score read?
Answer: Its z-score is -0.116 (inactive).

Question: With COC(=O)[C@@]1(Cc2ccc(OC)cc2)[C@H]2c3cc(C(=O)N4CCCC4)n(CCc4ccc(O)c(OC)c4)c3C[C@H]2CN1C(=O)c1ccccc1 as the compound, how does the z-score read?
Answer: The z-score was 0.0019 (inactive).

Question: With C=C(CCCC)/C(=C/C[C@H](OC(=O)c1ccncc1)c1ccc(CO)o1)c1cc(C(=O)OC)ccc1OC as the compound, how does the z-score read?
Answer: The z-score was -0.57 (inactive).

Question: With C[C@@H]1ON(c2ccccc2)[C@H](c2ccccc2)[C@H]1C(=O)N1C(=O)OC[C@H]1Cc1ccccc1 as the compound, how does the z-score read?
Answer: Its z-score is 0.125 (inactive).

Biological target: Torsin-1A-interacting protein 2 (Homo sapiens) (UniProt Q8NFQ8)
Sequence (Q8NFQ8 whole entry, looked up): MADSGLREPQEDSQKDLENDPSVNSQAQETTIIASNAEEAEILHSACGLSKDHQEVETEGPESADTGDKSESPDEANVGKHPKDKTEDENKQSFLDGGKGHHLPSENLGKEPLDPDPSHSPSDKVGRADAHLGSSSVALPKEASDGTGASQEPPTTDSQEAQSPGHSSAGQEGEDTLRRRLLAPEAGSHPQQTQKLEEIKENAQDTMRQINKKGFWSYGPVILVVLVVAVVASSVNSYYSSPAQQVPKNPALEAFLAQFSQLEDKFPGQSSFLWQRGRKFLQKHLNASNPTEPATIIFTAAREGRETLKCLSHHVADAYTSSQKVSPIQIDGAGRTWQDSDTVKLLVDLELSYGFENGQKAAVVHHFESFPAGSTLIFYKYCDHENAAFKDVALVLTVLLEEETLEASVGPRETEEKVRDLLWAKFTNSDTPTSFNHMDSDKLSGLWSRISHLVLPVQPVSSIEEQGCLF
Assay: LULL1 binders on small-molecule microarray, primary screen, cell lysate, human LULL1 lysate, 635/667 nm fluorescence (AID 1092);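 note: probe is lysate of COS7 cells overexpressing human LULL1; score merges per-feature 667 nm fluorescence with signal-to-noise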
Conditions: hLULL1 lysate binding, 635 nm fluorescence, higher = more signal

Question: Which composite z-score does the source give for COC(=O)c1ccc(OC)c(/C=C\CC(CCc2ccccc2)OC(C)=O)c1 (configuration not stated) here?
Answer: The composite z-score was 0.324.

Question: Which composite z-score does the source give for C[N+](C)(C)CCCC[C@@H]1NC(=O)[C@H]2C[C@@H](C(=O)NCCCCCCN)[C@@H](c3cccc(OCCO)c3)N2C1=O here?
Answer: Its composite z-score is 3.06.

Question: For C/C=C/[C@@H](CCn1cc([C@H](O)c2ccccc2)nn1)[Si](C)(C)c1ccc(OC)cc1, which composite z-score is on record?
Answer: The composite z-score was 1.33.

Question: For CCCCCCCCCCC(O)C1C=CC2C(=O)NC(=O)C2N1Nc1ccccn1 (configuration not stated), which composite z-score is on record?
Answer: Its composite z-score is 1.78.

Question: With COC(=O)[C@@]1(Cc2ccc(F)cc2)[C@H]2c3cc(C(=O)N(C)C)n(CCSCCO)c3C[C@H]2CN1C(=O)c1ccccc1 as the compound, how does the composite z-score read?
Answer: The composite z-score was 2.72.

Question: Which composite z-score does the source give for CC1CC/C=C\[C@H]2OC34C=CCN(Cc5ccccc5)C(=O)[C@H]3N(CCO)C(=O)[C@@H]4C2C(=O)O1 (some centres not stated) here?
Answer: Its composite z-score is 1.27.

Question: For C=C(COC)C(=O)CC[C@H](OC(=O)c1ccccc1-c1ccccc1C(=O)O)c1ccc(OCCO)cc1, which composite z-score is on record?
Answer: Its composite z-score is 0.75.

Question: Which composite z-score does the source give for C=CCC(OC(C)=O)[C@@H]1[C@@H](N(Cc2cc3ccccc3o2)C(=O)Cc2ccc(OC)cc2)c2cc(OCCCO)ccc2N1C(=O)c1ccc(-c2ccccc2)cc1 (some centres not stated) here?
Answer: Its composite z-score is 0.238.

Question: For CC1CC/C=C\[C@H]2OC34C=CCN(c5ccc(Cl)cc5)C(=O)[C@H]3N(C(CO)C(C)C)C(=O)[C@]4(C)C2C(=O)O1 (some centres not stated), which composite z-score is on record?
Answer: Its composite z-score is 2.25.

Question: For O=C1O[C@@H](c2ccccc2)[C@@H](c2ccccc2)N2[C@@H](c3ccc(O)cc3)[C@]3(C(=O)Nc4ccc(C#CC5(O)CCCCCC5)cc43)[C@@H](C(=O)N3CCN(c4ncccn4)CC3)[C@H]12, which composite z-score is on record?
Answer: The composite z-score was 2.75.

Question: With CC[C@@H]1[C@@H]2C3C(=O)N(CC)C(=O)C3CC(=O)[C@@H]2[C@H](c2ccc(C)cc2)N1S(=O)(=O)c1ccc(C)cc1 (some centres not stated) as the compound, how does the composite z-score read?
Answer: The composite z-score was 3.3.

Question: For COCCOC(=O)N1C(=O)[C@@]2(c3cc(C#CCCO)ccc31)[C@H](C(=O)NC[C@H](O)c1ccccc1)[C@H]1C(=O)O[C@H](c3ccccc3)[C@H](c3ccccc3)N1[C@@H]2c1ccccc1OCCO, which composite z-score is on record?
Answer: Its composite z-score is 2.62.

Question: Which composite z-score does the source give for C=CCOC(=O)[C@@H]1[C@H]2C(=O)O[C@H](c3ccccc3)[C@H](c3ccccc3)N2[C@H](c2ccc(OCCOC(=O)[C@@H]3C[C@@H]4C(=O)N[C@@H](CCCCNC(C)=O)C(=O)N4[C@@H]3c3ccc(O)cc3)cc2)[C@@]12C(=O)Nc1ccc(I)cc12 here?
Answer: The composite z-score was 2.15.

Question: Which composite z-score does the source give for CC(C)CCC[C@@H](C)[C@H]1CC[C@@]2(C)C3=C(CC[C@]12C)[C@@]1(C)CC[C@H](OC(=O)c2ccc(N)cc2)C(C)(C)C1CC3 (some centres not stated) here?
Answer: Its composite z-score is -0.0362.

Question: For CCCN1C(=O)[C@@H]2Cc3c([nH]c4ccccc34)[C@@H](c3cccc(O)c3)N2C1=O, which composite z-score is on record?
Answer: Its composite z-score is 0.379.

Question: For C=CCN1C(=O)[C@@]2(O[C@@H](CCn3cc([C@H](O)c4ccccc4)nn3)[C@H]([Si](C)(C)c3ccc(OC)cc3)[C@H]2C)c2cc(NC(=O)c3ccc(OC)cc3)ccc21, which composite z-score is on record?
Answer: The composite z-score was 1.72.

Question: For COc1ccc([Si](C)(C)[C@@H]2[C@@H](CC(=O)N(CCO)Cc3ccccc3)O[C@]3(C(=O)N(Cc4ccc(N5CCOC5=O)cc4)c4ccccc43)[C@H]2C)cc1, which composite z-score is on record?
Answer: The composite z-score was 2.13.

Question: Which composite z-score does the source give for COCCOC(=O)N1C(=O)[C@@]2(c3cc(C#Cc4ccc(OC)cc4)ccc31)[C@H](C(=O)N1CCc3cc(OC)c(OC)cc3C1)[C@H]1C(=O)O[C@H](c3ccccc3)[C@H](c3ccccc3)N1[C@@H]2c1ccc(O)cc1 here?
Answer: The composite z-score was 2.

Question: For CC(C)CNC(=O)[C@@]1(C)c2ccccc2C(=O)N(Cc2ccccc2)[C@H]1c1ccc(CO)cc1, which composite z-score is on record?
Answer: Its composite z-score is 3.04.

Question: For COc1ccccc1CN1C(=O)c2ccccc2[C@](Cc2ccccc2I)(C(=O)NCCN2CCOCC2)[C@@H]1c1ccc(CO)cc1, which composite z-score is on record?
Answer: The composite z-score was 3.27.

Question: Which composite z-score does the source give for CCCCCCC#C[Si](O[C@H](c1ccccc1)c1cn(Cc2cccc(Cl)c2)nn1)(C(C)C)C(C)C here?
Answer: The composite z-score was 0.416.

Question: For COc1ccc([Si](C)(C)[C@@H]2[C@@H](CCO)O[C@]3(C(=O)N(Cc4ccccc4)c4ccc(N5CCCCC5=O)cc43)[C@H]2C)cc1, which composite z-score is on record?
Answer: Its composite z-score is 2.06.

Question: With COC(=O)[C@@]1(Cc2ccc(F)cc2)[C@@H]2[C@@H](CC(=O)[C@H]2CC(=O)C(=O)N2CCCC2)CN1C(=O)c1ccccc1 as the compound, how does the composite z-score read?
Answer: Its composite z-score is 3.67.

Question: For COCCOC(=O)N1C(=O)[C@@]2(c3cc(C#CCCO)ccc31)[C@H](c1ccc(OCCO)cc1)N1[C@H](c3ccccc3)[C@H](c3ccccc3)OC(=O)[C@H]1[C@@H]2C(=O)N1CCc2cc(OC)c(OC)cc2C1, which composite z-score is on record?
Answer: The composite z-score was 2.48.

Question: Which composite z-score does the source give for C=CC[C@]1(C(=O)NCC(O)CO)N=C(c2ccc(OCCCO)cc2)O[C@H]1c1ccccc1N=[N+]=[N-] (some centres not stated) here?
Answer: The composite z-score was 3.31.

Question: With O=C(O)[C@]1(CCS(=O)(=O)c2ccccc2)N=C(c2ccc(OCCCO)cc2)O[C@@H]1c1ccccc1 as the compound, how does the composite z-score read?
Answer: The composite z-score was 3.4.

Question: Which composite z-score does the source give for [N-]=[N+]=NCc1ccccc1C[C@]1(C(=O)NCCN2CCOCC2)COC(c2ccc(OCCCO)cc2)=N1 here?
Answer: The composite z-score was 3.08.

Question: Which composite z-score does the source give for CC(C)C[C@@H]1NC(=O)[C@@H]2C[C@H](C(=O)NCc3ccc(F)cc3)[C@H](c3ccc(O)cc3)N2C1=O here?
Answer: Its composite z-score is 2.96.

Question: With C=CCNC(=O)[C@H]1[C@@H]2C(=O)O[C@@H](c3ccccc3)[C@@H](c3ccccc3)N2[C@@H](c2ccc(O)cc2)[C@]12C(=O)N(C(=O)OCCOC)c1ccc(C#CC3(O)CCCCCC3)cc12 as the compound, how does the composite z-score read?
Answer: Its composite z-score is 2.45.

Question: For COCCOC(=O)N1C(=O)[C@@]2(c3cc(C#CCC(C(=O)OC)C(=O)OC)ccc31)[C@H](C(=O)N1CCCCCCC1)[C@H]1C(=O)O[C@H](c3ccccc3)[C@H](c3ccccc3)N1[C@@H]2c1ccc(O)cc1, which composite z-score is on record?
Answer: The composite z-score was 3.19.

Question: With O=[N+]([O-])c1ccc(C[n+]2ccc(-c3ccc(CO)cc3)cc2)o1 as the compound, how does the composite z-score read?
Answer: Its composite z-score is 1.71.

Question: Which composite z-score does the source give for CN1C(=O)C2C=CC(C(O)COCc3ccccc3)N(Nc3ccccc3)C2C1=O (configuration not stated) here?
Answer: The composite z-score was 3.54.

Question: Which composite z-score does the source give for COC(=O)[C@@]1(Cc2ccc(OC)cc2)[C@H]2c3cc(C(=O)N4CCCC4)n(CCc4ccc(O)c(OC)c4)c3C[C@H]2CN1C(=O)c1ccccc1 here?
Answer: Its composite z-score is 2.6.

Question: For C=C(CCCC)/C(=C/C[C@H](OC(=O)c1ccncc1)c1ccc(CO)o1)c1cc(C(=O)OC)ccc1OC, which composite z-score is on record?
Answer: The composite z-score was 2.12.

Question: Which composite z-score does the source give for C[C@@H]1ON(c2ccccc2)[C@H](c2ccccc2)[C@H]1C(=O)N1C(=O)OC[C@H]1Cc1ccccc1 here?
Answer: The composite z-score was 0.786.
